# About 5,700 (2.6%) of roughly 220,000 compounds were called active. About 18% were inconclusive and are not listed. Calls come from the whole dose curve; as a rule, active = well fitted inhibition curve with a large enough effect; inconclusive = small, poorly fitted or top-dose-only effect; inactive = no such curve, though single readings can be large or run the other way. Shown is part of a subset that was picked to be rich in actives. Entries that show only a call come without a potency.
# Target: Lysine-specific demethylase 5B (Homo sapiens) (UniProt Q9UGL1)
# Experiment: Primary screen for KDM5B Histone Demethylases FDH-coupled qHTS; note: nearly all actives have a fitted effect of over 70% in size
# Conditions: FDH-coupled NADH fluorescence (FDH is formaldehyde dehydrogenase); series mostly up to 57.7 µM
# In short: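 Here, H3K4me3 peptide (12.5 µM in substrate mix) is demethylated by KDM5BΔAP, 200 nM final, after 10 min compound exposure. Formaldehyde product is coupled through FDH (0.25 U/mL in mix) to NADH fluorescence; 30-min ΔRFU feeds dose-response curves.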
# Potency is the fitted concentration of half-maximal effect.
# Chain of Lysine-specific demethylase 5B (Homo sapiens) (Q9UGL1 whole entry, looked up): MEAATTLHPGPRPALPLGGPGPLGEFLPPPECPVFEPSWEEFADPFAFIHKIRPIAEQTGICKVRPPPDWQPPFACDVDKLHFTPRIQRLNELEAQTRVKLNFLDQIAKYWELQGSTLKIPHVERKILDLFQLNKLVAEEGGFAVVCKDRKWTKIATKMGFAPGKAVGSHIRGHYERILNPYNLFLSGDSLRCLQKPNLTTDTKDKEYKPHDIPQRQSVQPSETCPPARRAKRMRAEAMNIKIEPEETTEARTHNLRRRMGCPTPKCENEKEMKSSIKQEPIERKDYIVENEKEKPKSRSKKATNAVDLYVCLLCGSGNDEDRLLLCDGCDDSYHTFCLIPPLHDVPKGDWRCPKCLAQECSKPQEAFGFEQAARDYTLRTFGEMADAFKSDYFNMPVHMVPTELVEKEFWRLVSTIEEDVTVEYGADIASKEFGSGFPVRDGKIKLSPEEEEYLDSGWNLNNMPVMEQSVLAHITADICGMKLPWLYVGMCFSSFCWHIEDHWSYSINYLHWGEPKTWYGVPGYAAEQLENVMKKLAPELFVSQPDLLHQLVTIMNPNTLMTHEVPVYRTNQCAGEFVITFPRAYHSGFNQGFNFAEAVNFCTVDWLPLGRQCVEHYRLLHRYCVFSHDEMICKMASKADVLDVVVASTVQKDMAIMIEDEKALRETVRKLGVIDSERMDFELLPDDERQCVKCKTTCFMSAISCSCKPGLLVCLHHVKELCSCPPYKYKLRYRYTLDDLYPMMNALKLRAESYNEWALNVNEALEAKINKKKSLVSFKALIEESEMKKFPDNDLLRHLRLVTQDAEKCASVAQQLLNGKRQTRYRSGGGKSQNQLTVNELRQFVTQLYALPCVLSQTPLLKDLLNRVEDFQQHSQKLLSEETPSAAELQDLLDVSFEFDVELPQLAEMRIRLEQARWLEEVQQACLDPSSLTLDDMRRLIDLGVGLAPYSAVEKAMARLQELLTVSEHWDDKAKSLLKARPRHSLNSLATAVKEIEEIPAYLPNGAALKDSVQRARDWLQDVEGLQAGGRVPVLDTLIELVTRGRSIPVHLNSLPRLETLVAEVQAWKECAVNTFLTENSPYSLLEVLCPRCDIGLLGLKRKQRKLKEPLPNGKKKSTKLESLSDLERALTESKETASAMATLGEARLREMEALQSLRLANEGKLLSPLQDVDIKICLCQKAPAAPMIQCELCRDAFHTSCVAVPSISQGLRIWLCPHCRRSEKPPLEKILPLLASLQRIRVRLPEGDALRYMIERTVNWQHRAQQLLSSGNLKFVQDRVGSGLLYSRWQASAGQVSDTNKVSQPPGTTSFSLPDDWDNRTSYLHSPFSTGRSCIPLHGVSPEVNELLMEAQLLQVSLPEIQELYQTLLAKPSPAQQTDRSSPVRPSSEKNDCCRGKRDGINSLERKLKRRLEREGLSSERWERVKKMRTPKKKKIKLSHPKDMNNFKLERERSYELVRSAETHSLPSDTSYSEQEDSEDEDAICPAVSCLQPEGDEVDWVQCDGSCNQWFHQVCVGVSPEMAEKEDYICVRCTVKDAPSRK
row,Structure (SMILES),Potency
1,Cc1ccc(S(=O)(=O)N2CC(C)N(S(C)(=O)=O)C2)cc1 (configuration not stated),inactive
2,Cc1nn(-c2ncnc3nc[nH]c23)c2c1C(c1ccc(F)cc1F)CC(=O)N2 (configuration not stated),inactive
3,CCOc1ccc(CC(=O)N2CCCC3(C2)Nc2cccnc2NC3=NC2CCCC2)cc1 (configuration not stated),28.2 µM (active)
4,Cc1ccc2[nH]c(=O)c(COC(=O)c3ccccn3)cc2c1,inactive
5,Cc1ccc(C)c(-c2cc3c(=O)n(CCNC(=O)Cc4ccsc4)ccn3n2)c1,inactive
6,C=CCNC(=O)C1N(C(C)C)C(=O)C12CCCC2 (configuration not stated),inactive
7,Cc1ccc(C(=O)C(C)Sc2nnc3ccccn23)cc1 (configuration not stated),inactive
8,C=CCCC(CN1CCCC1)Oc1cncc(C(=O)N2CCCC2)n1 (configuration not stated),8.91 µM (active)
9,CCOc1ccccc1NC(=O)Cn1nnc(C(=O)NCc2cccs2)c1N,inactive
10,CCC(CC)NC(=O)c1ccc(-c2nnc3ccc(NC(=O)C4CCC4)cn23)cc1,10 µM (active)
11,O=C(NNC(=O)C1CCC1)c1ccccc1,inactive
12,Cc1cccc(C(=O)N2CCCN(c3nnc4ccccn34)CC2)c1,28.2 µM (active)
13,O=C(c1cccnc1)N1CCN(c2cc(-c3ccccc3)[nH]n2)CC1,inactive
14,COCCNc1nc2c(c(=O)n(C)c(=O)n2C)n1CCc1ccccc1,inactive
15,Cc1ccc(Cc2nn3c(SCC(=O)Nc4ccccc4C(F)(F)F)nnc3[nH]c2=O)cc1,inactive
16,COc1ccccc1C(=O)N1CCC2(C1)C(=NC1CCCC1)NC(=O)N2c1cccnc1 (configuration not stated),inactive
17,CC1CCN(C(=O)CCNc2c(-c3ccc(F)cc3)nc3cnccn23)CC1,31.6 µM (active)
18,O=C(Nc1ccc(F)cc1)C1=C(N2CCCC2)c2ccccc2S1(=O)=O,inactive
19,Cc1ccccc1CN1Cc2nc(NCc3ccncc3)ccc2OCC1=O,35.5 µM (active)
20,COc1ccc2[nH]c(C(=O)N3C[C@@H](Oc4ccccc4)C[C@H]3C(=O)N3CCCC3)cc2c1,inactive
21,O=C(Nc1ccc(N2CCOCC2)c(Cl)c1)c1ccc2c3c(cccc13)CC2,inactive
22,COC(=O)c1sccc1S(=O)(=O)Nc1ccc(OC)cc1,inactive
23,CC(C)(C#N)C(=O)NCCc1ccc(OCc2ccccc2)cc1,inactive
24,O=C(O)CC1(CC(=O)NC2CCN(Cc3ccccc3)CC2)CCCC1,inactive
25,Cc1nc(CNC(=O)[C@H]2CCC[C@@H](O)C2)nc2c1CCCC2,inactive
26,CCCOc1ccc2ccccc2c1CN(C)C(=O)c1n[nH]c(=O)c2ccccc12,inactive

row,Structure (SMILES),Potency
1,CSc1ccc(CNC(=O)c2noc(-c3ccc(C)cc3)n2)cc1,inactive
2,CC1CCN(c2nc3c(c(=O)n(C)c(=O)n3C)n2CC(=O)c2ccc(Br)cc2)CC1,inactive
3,Cc1nc(Cc2nn3c(-c4cc(Cl)ccc4F)nnc3s2)cs1,inactive
4,COc1ccc(S(=O)(=O)N(C)Cc2nc(-c3ccc(OC(F)(F)F)cc3)no2)cc1,inactive
5,COCCN1C(=O)c2cccn2CC1CNC(=O)c1cc2ccccc2[nH]1 (configuration not stated),28.2 µM (active)
6,CCN(c1ccc(NC(=O)c2nccnc2N)cc1)C(C)C,inactive
7,CN(C)C[C@@H]1CN(S(C)(=O)=O)C[C@H]1NC(=O)c1nn(C)c2ccccc12,28.2 µM (active)
8,Cc1sc(NCCC(C)C)nc1-c1ccc(NS(C)(=O)=O)cc1,inactive
9,Cc1ccc(OCCOc2cccc(/C=N/NC(N)=O)c2)cc1,inactive
10,O=C(NC1CCCN(c2cc(-c3ccc(Cl)cc3)[nH]n2)C1)c1ccncc1 (configuration not stated),inactive
11,Fc1ccc(-c2cnc3n[nH]c(-c4ccc5c(c4)OCO5)c3n2)cc1,inactive
12,CN(C)CCNC(=O)c1nc2nc(-c3ccccc3)c(-c3cccc(F)c3)cc2n1C,inactive
13,O=C(c1ccco1)N1CCC(C(=O)N2CCN(C(=O)C3CC3)CC2)CC1,inactive
14,COc1ccccc1NC(=O)CSC1=Nc2ccccc2C2=NC(CC(=O)NCc3cccs3)C(=O)N12 (configuration not stated),inactive
15,COc1ccc(-c2ncc3c(n2)OCCN(CC2CC2)C3=O)cc1,35.5 µM (active)
16,O=C(NC1CCCN(c2cc(-c3ccccc3)[nH]n2)C1)c1cccc2[nH]ccc12 (configuration not stated),28.2 µM (active)
17,CN(C)CCN(C)c1ccc(-c2nc(-c3ccccc3F)no2)cn1,28.2 µM (active)
18,COc1ccc(OC)c2[nH]c(C(=O)NCC(=O)Nc3nc(C)cs3)cc12,inactive
19,N#C/C(=C\c1ccc(-c2cc(Cl)ccc2Cl)o1)c1nc2ccccc2[nH]1,inactive
20,CC(C)(C)c1ccc(C(=O)N2C[C@@H](CO)[C@H](c3ccccn3)C2)cc1,inactive
21,Fc1ccc(Cc2nc3nccc(-c4ccco4)n3n2)cc1,20 µM (active)
22,O=C(CCNc1c(-c2ccc(F)cc2)nc2cnccn12)Nc1ccc2c(c1)OCO2,25.1 µM (active)
23,COc1ccc(OC)c(CC(C(=O)Nc2ccc(F)cc2)c2nn[nH]n2)c1 (configuration not stated),inactive
24,COc1cccc(CN2Cc3nc(-c4cc(F)cc(F)c4)ccc3OCC2=O)c1,inactive
25,CCOc1ccc(CN(C)CC(O)COc2ccc(C)cc2C)cc1OC (configuration not stated),inactive
26,CN(C)C(=O)NC1CCN(c2nc3ncccc3o2)CC1,31.6 µM (active)

row,Structure (SMILES),Potency
1,CCNC(=O)NC(=O)CSc1nc(-c2ccco2)nc2ccccc12,inactive
2,Cc1ccc(NC(=O)c2ccccc2SCC(=O)NC2CC2)c(C)c1,inactive
3,CCCn1nc(C(=O)NCc2ccc(OC)cc2)c2ccccc2c1=O,inactive
4,COc1cccc2c1CCN=C2C[C@H]1CN(C(=O)C(C)(C)C)CC[C@H]1CC(=O)O,35.5 µM (active)
5,CC/C(=N/N=C(/CC)c1ccccc1)c1ccccc1,inactive
6,O=C(O)Cn1ccc2cc(OCCc3cccc(-c4cccnc4)c3)cnc21,35.5 µM (active)
7,COc1ccc(-c2cc(N3CCC(NC(=O)c4ccc5c(c4)OCO5)CC3)n[nH]2)cc1,inactive
8,CC(Sc1ncnc2nc[nH]c12)C(=O)NCc1ccc(Cl)c(Cl)c1 (configuration not stated),inactive
9,COC(=O)c1ccc(/C=C2\CCc3c(C)cc(C)cc3C2=O)cc1,inactive
10,O=c1oc2ccc(F)cc2cc1S(=O)(=O)N1CCCCCC1,inactive
11,COc1ccc2c(c1)C=C(C(=O)NCc1cc(Br)ccc1OC)CO2,inactive
12,CCn1c(=O)c2ccnn2c2ccc(C(=O)NC3CCCCC3)cc21,25.1 µM (active)
13,O=C(Cn1cccc1-c1nc(-c2ccccc2)no1)Nc1ccccc1F,inactive
14,COCCc1noc(-c2ccc(NC(C)c3ncccc3C)nc2)n1 (configuration not stated),28.2 µM (active)
15,Cc1ccc(C(=O)NC2CCN(C(=O)Nc3ccc(F)cc3)CC2)cc1,inactive
16,CCCNc1ccc2nnc(C)n2n1,inactive
17,O=S(=O)(CCSc1nnc(-c2ccccc2)o1)c1ccc(Br)cc1,inactive
18,Cc1occc1C(=O)NC1CCCN(Cc2ccc(CC(C)C)cc2)C1 (configuration not stated),inactive
19,CCc1ccc(CN(C(=O)c2cc(=O)c3cc(C)cc(C)c3o2)C2CCS(=O)(=O)C2)cc1 (configuration not stated),inactive
20,O=C(NCc1nnc2n1C(C(=O)NC1CC1)CC2)c1ccncc1 (configuration not stated),inactive
21,Cc1nc(CCNc2nccc(-c3cccnc3)n2)nc2c1CCCC2,28.2 µM (active)
22,O=C(NCc1ccc(Cl)nc1)c1cn2c(n1)CN(C(=O)c1cccnc1)CC2,inactive
23,O=C(COC(=O)c1cc2ccccc2[nH]1)NCc1ccc(F)cc1,inactive
24,CC(=O)NC1(C)CN(Cc2ccc(-c3ccc4c(ccn4C)c3)s2)C1,35.5 µM (active)
25,O=C(NC1CCN(c2cc(-c3ccccc3)[nH]n2)CC1)c1cccs1,inactive
26,Cc1ccc(C(=O)NC2CCN(c3cnn(CC4CC4)c(=O)c3)CC2)c(C)c1,inactive

row,Structure (SMILES),Potency
1,COc1ccc(Nc2cc(Cl)ccc2C(=O)O)cn1,inactive
2,O=C1CCN(C(=O)c2nccc3ccccc23)CCOCCN1,inactive
3,CCOc1ccccc1NC(=O)c1cnc2ccccc2n1,inactive
4,COCCN1C(=O)C(O)=C(C(=O)c2ccc(C)o2)C1c1ccc(O)c(OC)c1 (configuration not stated),inactive
5,CCCCCCCCOc1ccc(C(=O)c2ccccc2O)c(O)c1,inactive
6,COCCNC(=S)NC1CC(C)(C)NC(C)(C)C1,inactive
7,Cc1nn(-c2ccc(C(C)(C)C)cc2)c(C)c1[C@@H]1C=C[C@@H](NC(=O)c2ccco2)C1,31.6 µM (active)
8,Cc1cc(C(=O)NCCc2ccc(Cl)cc2)n(-c2ccccc2)n1,inactive
9,COc1cccc(NC(=O)Nc2cc(-c3nc4ccccc4o3)ccc2OC)c1,inactive
10,Cc1nn(-c2ccc(C(C)C)cc2)c(C)c1[C@@H]1C=C[C@@H](NC(=O)Nc2ccccc2)C1,inactive
11,COc1ccc(C(=O)OCC(=O)NCCCc2ccccc2)cc1OC,inactive
12,COc1ccc(NC(=O)Cc2c(C)c3ccc(O)cc3oc2=O)cc1,inactive
13,CN(C)[C@@H]1CN(C(=O)c2cccn2C)CC[C@@H]1CO,inactive
14,Cc1nc(N(C)C)ncc1C(=O)N[C@@H]1CCOC[C@H]1Oc1ccccn1,25.1 µM (active)
15,O=C(NCC1CC1)c1nc2c(o1)CCN(Cc1cccc(F)c1F)CC2,inactive
16,CN(CC(=O)Nc1ccc2c(c1)OC1(CCCCC1)O2)Cc1cccs1,inactive
17,CC(C)NC(=O)N1Cc2[nH]cnc2C[C@H]1c1nc(-c2ccc(Cl)cc2)no1,31.6 µM (active)
18,COc1ccccc1C(=O)N1CCC2(C1)C(=NC1CCCCC1)NC(=O)N2c1cccnc1 (configuration not stated),inactive
19,O=C(NCCCNC(=O)c1nc2ccccc2c(=O)[nH]1)c1cccnc1,inactive
20,CCN(CC)c1nc2ccccc2nc1C(=O)Nc1ccc(C)cc1C,inactive
21,Cc1ccc(C2(O)CCN(c3nccc(CCC(F)(F)F)n3)CC2)nc1,22.4 µM (active)
22,CCOc1ccc(CC(=O)N2CCC(Cc3nc(-c4cnccn4)no3)CC2)cc1,inactive
23,O=C1Cc2c(-c3ccc(F)cc3F)n[nH]c2CN1Cc1ccccc1F,inactive
24,Cn1cc(S(=O)(=O)N2CCC(C(=O)Nc3ccc(OC(F)F)c(Cl)c3)CC2)cc1C(N)=O,inactive

# Source: PubChem BioAssay AID1347165 (National Center for Advancing Translational Sciences (NCATS), 2019)
